According to PubChem BioAssay (NCI):
The panel holds about 83,000 compounds, 20% with a hit somewhere; the sample as a whole holds those more often.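 Treatment: one concentration, 48 hours, 96-well format. Scoring: percent growth, with anything below 10 considered active.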 Unmarked numbers belong to inactive results. Active and inactive are the calls of the source.

What was measured:
Assay in all cases: NCI-60 one-dose screen, 48 h (100 = growth as untreated, 0 = no growth, -100 = all killed)
Settings in all cases: 10 µM unless noted
HCT-15 colon = test system: HCT-15 colon
HT29 colon = test system: HT29 colon
SNB-75 CNS = test system: SNB-75 CNS
SNB-19 CNS = test system: SNB-19 CNS
U251 CNS = test system: U251 CNS
PC-3 prostate = test system: PC-3 prostate
SK-MEL-5 melanoma = test system: SK-MEL-5 melanoma
UACC-62 melanoma = test system: UACC-62 melanoma
SK-MEL-28 melanoma = test system: SK-MEL-28 melanoma
SK-MEL-2 melanoma = test system: SK-MEL-2 melanoma
EKVX NSCLC = test system: EKVX NSCLC
SN12C renal = test system: SN12C renal
UO-31 renal = test system: UO-31 renal
TK-10 renal = test system: TK-10 renal
ACHN renal = test system: ACHN renal
CAKI-1 renal = test system: CAKI-1 renal
A498 renal = test system: A498 renal
CCRF-CEM leukemia = test system: CCRF-CEM leukemia
MOLT-4 leukemia = test system: MOLT-4 leukemia

NS(=O)(=O)c1ccc(N=Nc2c(O)n(CC(=O)Nc3ccccc3Cl)c3ccccc23)cc1
growth (HCT-15 colon): 25.1%
growth (HT29 colon): 7.23% (active)
growth (SNB-75 CNS): 52.8%
growth (SNB-19 CNS): 36.9%
growth (U251 CNS): 6.28% (active)
growth (PC-3 prostate): 26.1%
growth (SK-MEL-5 melanoma): -1.56% (active)
growth (UACC-62 melanoma): 19.7%
growth (SK-MEL-28 melanoma): 21.2%
growth (SK-MEL-2 melanoma): 9.55% (active)
growth (EKVX NSCLC): 38.1%
growth (SN12C renal): 27.6%
growth (UO-31 renal): 2.95% (active)
growth (TK-10 renal): 63%
growth (ACHN renal): 6.65% (active)
growth (CAKI-1 renal): 16.6%
growth (A498 renal): 80.2%
growth (CCRF-CEM leukemia): 50.5%
growth (MOLT-4 leukemia): 26.7%

CC1CCCCN1CCCNC(=O)N/C(N)=N/c1nc2ccccc2s1 (configuration not stated)
growth (HCT-15 colon): -13.6% (active)
growth (HT29 colon): 3.14% (active)
growth (SNB-75 CNS): 4.11% (active)
growth (SNB-19 CNS): 61.5%
growth (U251 CNS): 40.8%
growth (PC-3 prostate): 31.6%
growth (SK-MEL-5 melanoma): -96.7% (active)
growth (UACC-62 melanoma): -84.2% (active)
growth (SK-MEL-28 melanoma): -97% (active)
growth (SK-MEL-2 melanoma): 41.3%
growth (EKVX NSCLC): 46.1%
growth (SN12C renal): 40.9%
growth (UO-31 renal): 24.4%
growth (TK-10 renal): 70.1%
growth (ACHN renal): 42.5%
growth (CAKI-1 renal): 24.6%
growth (A498 renal): 104%
growth (CCRF-CEM leukemia): 26.8%
growth (MOLT-4 leukemia): 16.4%

CC1=C(C(=O)c2ccccc2)C(c2cccc3ccccc23)n2c(nc3ccccc32)N1 (configuration not stated)
growth (HCT-15 colon): 70.3%
growth (HT29 colon): 50.5%
growth (SNB-75 CNS): 60.3%
growth (SNB-19 CNS): 66.1%
growth (U251 CNS): 17%
growth (PC-3 prostate): 53.2%
growth (SK-MEL-5 melanoma): 62.1%
growth (UACC-62 melanoma): 37.5%
growth (SK-MEL-28 melanoma): 84.1%
growth (SK-MEL-2 melanoma): 106%
growth (EKVX NSCLC): 58.4%
growth (SN12C renal): 75.3%
growth (UO-31 renal): 81.8%
growth (TK-10 renal): 83.8%
growth (ACHN renal): 88.5%
growth (CAKI-1 renal): 55.7%
growth (A498 renal): 153%
growth (CCRF-CEM leukemia): 55.9%
growth (MOLT-4 leukemia): 52.3%

CSc1ccccc1NC(=O)c1ccc2nnn(/C(C#N)=C/c3ccccn3)c2c1
growth (HCT-15 colon): -79.9% (active)
growth (HT29 colon): -92.1% (active)
growth (SNB-75 CNS): 67.9%
growth (SNB-19 CNS): 0.0552% (active)
growth (U251 CNS): -90.9% (active)
growth (PC-3 prostate): -71% (active)
growth (SK-MEL-5 melanoma): -98.9% (active)
growth (UACC-62 melanoma): -98.8% (active)
growth (SK-MEL-28 melanoma): -99.2% (active)
growth (SK-MEL-2 melanoma): -86.4% (active)
growth (EKVX NSCLC): -95.6% (active)
growth (SN12C renal): -99% (active)
growth (UO-31 renal): -100% (active)
growth (TK-10 renal): -98.6% (active)
growth (ACHN renal): -100% (active)
growth (CAKI-1 renal): -88.2% (active)
growth (A498 renal): 82.9%
growth (CCRF-CEM leukemia): -27.5% (active)
growth (MOLT-4 leukemia): -27.9% (active)

CC1=C(C(=O)OCc2ccccc2)C(c2ccc(-n3cncn3)cc2)n2c(nc3ccccc32)N1 (configuration not stated)
growth (HCT-15 colon): 33.1%
growth (HT29 colon): 24.7%
growth (SNB-75 CNS): 47.9%
growth (SNB-19 CNS): 66.9%
growth (U251 CNS): 63.4%
growth (PC-3 prostate): 43.3%
growth (SK-MEL-5 melanoma): 39.7%
growth (UACC-62 melanoma): 16.2%
growth (SK-MEL-28 melanoma): 66.5%
growth (SK-MEL-2 melanoma): 80.6%
growth (EKVX NSCLC): 48.4%
growth (SN12C renal): 72.9%
growth (UO-31 renal): 51.6%
growth (TK-10 renal): 89.7%
growth (ACHN renal): 51.3%
growth (CAKI-1 renal): 42.8%
growth (A498 renal): 79.8%
growth (CCRF-CEM leukemia): 16.1%
growth (MOLT-4 leukemia): 36.6%

CCCCc1c(Nn2cnnn2)no[n+]1[O-]
growth (HCT-15 colon): 32.8%
growth (HT29 colon): 59.5%
growth (SNB-75 CNS): 48.9%
growth (SNB-19 CNS): 72.3%
growth (U251 CNS): 51.3%
growth (PC-3 prostate): 58.1%
growth (SK-MEL-5 melanoma): 80.6%
growth (UACC-62 melanoma): 52.4%
growth (SK-MEL-28 melanoma): 73%
growth (SK-MEL-2 melanoma): 80.1%
growth (EKVX NSCLC): 54.2%
growth (SN12C renal): 42.4%
growth (UO-31 renal): 28.4%
growth (TK-10 renal): 96.5%
growth (ACHN renal): 54.9%
growth (CAKI-1 renal): 39.5%
growth (A498 renal): 79.2%
growth (CCRF-CEM leukemia): 31.6%
growth (MOLT-4 leukemia): 23%

N#Cc1ccc(/C=N/NC(=O)c2[nH]c3ccc(Br)cc3c2-c2ccccc2)o1
growth (HCT-15 colon): 8.65% (active)
growth (HT29 colon): -15.3% (active)
growth (SNB-75 CNS): 5.21% (active)
growth (SNB-19 CNS): 34.5%
growth (U251 CNS): 6.89% (active)
growth (PC-3 prostate): 13.1%
growth (SK-MEL-5 melanoma): -65.5% (active)
growth (UACC-62 melanoma): 15.2%
growth (SK-MEL-28 melanoma): 27.4%
growth (SK-MEL-2 melanoma): 22.9%
growth (EKVX NSCLC): 12.9%
growth (SN12C renal): 5.87% (active)
growth (UO-31 renal): 24.8%
growth (TK-10 renal): 27.8%
growth (ACHN renal): 8.88% (active)
growth (CAKI-1 renal): 26.9%
growth (A498 renal): 78.1%
growth (CCRF-CEM leukemia): -3.51% (active)
growth (MOLT-4 leukemia): 1.36% (active)

COc1cc2oc(-c3cccc(C(=O)Nc4cccc([N+](=O)[O-])c4)c3)cc(=O)c2c(OC)c1OC
growth (HCT-15 colon): 58.1%
growth (HT29 colon): 59.9%
growth (SNB-75 CNS): -6.58% (active)
growth (SNB-19 CNS): -4.16% (active)
growth (U251 CNS): 23.8%
growth (PC-3 prostate): 33.3%
growth (SK-MEL-5 melanoma): 43.4%
growth (UACC-62 melanoma): 18.4%
growth (SK-MEL-28 melanoma): 25.3%
growth (SK-MEL-2 melanoma): -0.125% (active)
growth (EKVX NSCLC): 41.6%
growth (SN12C renal): 25.8%
growth (UO-31 renal): 0.82% (active)
growth (TK-10 renal): 37.2%
growth (ACHN renal): 16.2%
growth (CAKI-1 renal): 8.83% (active)
growth (A498 renal): 3.68% (active)
growth (CCRF-CEM leukemia): 84.1%
growth (MOLT-4 leukemia): 64.6%
